From PubChem BioAssay AID2507 (National Center for Advancing Translational Sciences (NCATS), 2010) come the findings set out here.

Results filed as inconclusive are left out. Values without a mark were called inactive. Activity calls are given as the source filed them. The call rests on the fitted dose curve; in most records, active means well fitted inhibition curve with a large enough effect; inconclusive means small, poorly fitted or top-dose-only effect, or effect the other way; inactive means flat fitted curve, though single readings scatter.

A short description of the test: Secondary Assay for General miRNAs Modulators and/or Inhibitors/Activators of miR-21: miR-30 Firefly Luciferase Assay. The note with it: HeLa miR-30 FLuc reporter, luminescence, 48 h; series mostly up to 38.3 µM; activity change, negative = inhibition: at the top concentration. The source says: MLSCN Grant: 1 R21 NS059478-01 Assay Provider: Qihong Huang, The Wistar Institute NCGC Assay Overview: MicroRNAs (miRNAs) are endogenously encoded small (~20-25 nucleotides), nonprotein-coding RNAs that are involved in post-transcriptional repression of target messenger RNAs (mRNAs) (Le and Hannon, 2004). Estimated to be involved in the regulation of 30% of all protein-coding mRNAs (Filipowicz et al., 2008), miRNAs play a significant role in many biological processes including cellular differentiation and tissue development (Ghildiyal and Zamore, 2009). […] Compounds active in the miR-21 FLuc assay were clustered using Leadscope and active chemical series were prioritized based on chemical properties, potential for medicinal chemistry optimization, and SAR. Within each chemical series, representative compounds were re-acquired to test for activity in a secondary assay based on the quality of their CRC, efficacy, and potency. The secondary assay to determine if compounds active in the miR-21 FLuc assay were potentially specific for miR-21 and were not general modulators of the miRNA pathway was another cell-based FLuc reporter gene assay, this time targeting miR-30. Compounds found active in both the miR-21 FLuc and miR-30 FLuc assays are not considered miR-21 specific compounds, and may be general miRNA modulators.
NCGC Assay Protocol Summary: Reagents: HeLa cells stably expressing firefly luciferase (FLuc) under the control of a CMV promoter (upstream) and a miR-30 binding sequence directly downstream of the gene. These cells also stably express miR-30. Control compounds used were compound C3 (provided by collaborator), N6-phenyladenosine (MP Biomedicals, 0215379625), and DMSO. Assay Summary: 6uL of HeLa miR-30-FLuc cells in assay buffer (DMEM, Invitrogen #21063-029; 10% FBS, HyClone #SH30071.03) were dispensed at 1000cells/well (1.7 x 10^5 cells/mL) into Greiner solid-white TC-treated 1536-well plates using a Multidrop Combi (Thermo Fisher Scientific). Plates were incubated for one hour at 37 degree Celsius, 95% humidity, 5% CO2. These assay plates were then treated with 23nL of compound or DMSO using a Kalypsys pin tool, which allows for delivery of a 24-point titration of each compound to the assay plate, with a final compound concentration ranging from approximately 40uM to 5pM. Assay plates were then incubated for 48 hours. After incubation, plates were allowed to come to RT for one hour prior to delivery of 3uL of 3X luciferase detection reagent. After a 15 minute incubation to allow for cell lysis, luciferase activity was measured using a ViewLux CCD imager (PerkinElmer), with an average exposure time of 2-12 seconds. Keywords: NIH Roadmap, MLPCN, MLSMR, qHTS, miR-21, miR-30, microRNA, firefly luciferase, FLuc.
With `O=S(=O)(c1ccc(F)cc1)n1ccc(-c2cnc(-c3ccccc3)s2)n1`, the Potency was 6.34 µM (active).
As for `CCc1ccc2oc(C(=O)Nc3nonc3CC)c(C)c2c1`, the Potency was 3.56 µM (active).
The same measure, in the same setting: the value for `CS(=O)(=O)n1nc(-c2ccc(Cl)cc2)nc1SCc1ccccc1` was 10 µM (active); that for `Cc1ccc(CNc2nc3nc(C)c(Cl)c(C)n3n2)cc1` was 6.34 µM (active); that for `Cn1c(=O)[nH]c2cc(-c3noc(-c4ccc(F)cc4)n3)ccc21` was 2.52 µM (active).
As for `Cc1ccc(CNc2nc(-c3ccco3)nn2S(C)(=O)=O)cc1`, the Potency is 2.83 µM (active).
Same read-out and setting: the value for `CC(C)C(=O)Nc1nc2c(s1)CC(C(C)(C)C)CC2` (stereo not given) was 0.895 µM (active); that for `CCc1nonc1NC(=O)c1oc2ccc(C)cc2c1C` was 4.49 µM (active); that for `CC(C)COc1ccc(C(=O)Nc2cc(-c3ccccc3)no2)cc1` was 2.25 µM (active).
Same read-out and setting: next, `COc1ccc(OCC(=O)Nc2ccc(-c3nc4cc(C)c(C)cc4o3)cc2)cc1`: 0.798 µM (active); `Cc1ccc(-n2nnc(-c3nc(-c4cccs4)no3)c2N)cc1C`: 2.52 µM (active); `Nc1c(-c2nc(-c3cccs3)no2)nnn1-c1cccc(F)c1`: 0.283 µM (active).
With `COc1ccccc1NC(=O)C/C(C)=N/NC(=O)c1ccccn1`, the “activity change, negative = inhibition” value was -7.18%.
`Cc1nnc(SCc2nc(N)nc(Nc3ccccc3)n2)s1`: the Potency is 22.5 µM (active).
Consider `COc1ccc(OCC(=O)Nc2cc(-c3nc4ccccc4s3)ccc2C)cc1`, for which the Potency is 4.49 µM (active).
Still for that read-out and setting: the value for `Cc1cc(C)c2c(N)c(C(=O)Nc3ccccc3F)sc2n1` was 1.79 µM (active); that for `COc1ccc(C(=O)Nc2nnc(C(C)C)s2)cc1OC` was 7.98 µM (active).
Take `O=C(Nc1nnc(S(=O)(=O)N2CCCC2)s1)c1ccc(F)cc1`: the “activity change, negative = inhibition” value is -22.3%.
On the same count and under the same terms, the value for `Cc1ccc(NC(=O)Cn2nnc(-c3nc(-c4ccc(Cl)cc4)no3)c2N)cc1C` was -16.2%.
Turning to `Cc1ccc(Nc2ncnc(N)n2)cc1C`, the Potency was 10 µM (active).
Take `Cc1ccc(SCC(=O)Nc2ccc3oc(-c4ccc(F)cc4)nc3c2)cc1`: the Potency is 11.3 µM (active).
For `CCCn1c(=O)c2sccc2n2c(CCCC(=O)Nc3ccc(Oc4ccc(Cl)cc4)cc3)nnc12`, the “activity change, negative = inhibition” value was 19.4%.
In the case of `CC(=O)c1cnc2nc(SCc3ccccc3)nn2c1C`, the Potency was 12.6 µM (active).
Still for that read-out and setting: next, `COc1ccc(NC(=O)CSc2nc(SC)ns2)c(OC)c1`: 5.04 µM (active).
As for `Cc1cccc(OCc2nnc(SCC(=O)Nc3ccc(N4CCOCC4)cc3)o2)c1`, the “activity change, negative = inhibition” value was 10.4%.
Regarding `CCc1nonc1NC(=O)c1oc2ccccc2c1C`, the Potency was 12.6 µM (active).
For `Nc1c(-c2nc(-c3ccncc3)no2)nnn1CC(=O)Nc1ccccc1`, the “activity change, negative = inhibition” value was -3.22%.
With `COc1nc(Nc2cccc(C(F)(F)F)c2)nc(OC)n1`, the Potency is 22.5 µM (active).
Same read-out and setting: the value for `CC(=O)Nc1nc2c(C)cc(NC(=O)C3CCCCC3)cc2s1` was 1.26 µM (active); that for `CSc1nsc(SCC(=O)Nc2ccc(F)cc2F)n1` was 12.6 µM (active).
With `COc1ccc(CNc2n[nH]c(-c3ccco3)n2)cc1OC`, the “activity change, negative = inhibition” value was -23.9%.
As for `COc1ccc(NC(=O)CSc2nnc(-c3cccs3)o2)cc1`, the Potency was 3.56 µM (active).
Same read-out and setting: the value for `CC(C)(C)c1ccc(NC(=O)CSc2nnc(-c3n[nH]c4ccccc34)o2)cc1` was 11.3 µM (active).
The same measure, in the same setting: next, `CN(C)c1ccc(CNc2nc(-c3ccco3)nn2S(C)(=O)=O)cc1`: 2.83 µM (active).
Take `CCC(Oc1ccccc1F)C(=O)N1CCC(c2nc3ccccc3s2)CC1` (stereo not given): the “activity change, negative = inhibition” value is 18.4%.
Consider `COc1cccc(-n2nnc(-c3nc(-c4cccs4)no3)c2N)c1`, for which the Potency is 0.634 µM (active).
Still for that read-out and setting: the value for `Cc1ccc2c(C)c(C(=O)N(C)C(C)c3ccncn3)oc2c1C` (stereo not given) was 22.5 µM (active).
With `Cc1cccc(-n2nnc(-c3nc(-c4cccs4)no3)c2N)c1C`, the Potency was 0.159 µM (active).
In the case of `CCc1cccc(-n2nnc(-c3nsc(NC(=O)c4cccs4)n3)c2C)c1`, the Potency was 7.11 µM (active).
The same measure, in the same setting: next, `COc1ccccc1NC(=O)CSc1nnc(-c2ccccn2)o1`: 5.04 µM (active).
